ChEMBL document CHEMBL2218924, “A broad activity screen in support of a chemogenomic map for kinase signalling research and drug discovery” (Biochem J, 2013)

Key:
[1] = target: T1, Ephrin type-A receptor 3 (Homo sapiens) (UniProt P29320); conditions: at 10 µM
T1 sequence (whole entry): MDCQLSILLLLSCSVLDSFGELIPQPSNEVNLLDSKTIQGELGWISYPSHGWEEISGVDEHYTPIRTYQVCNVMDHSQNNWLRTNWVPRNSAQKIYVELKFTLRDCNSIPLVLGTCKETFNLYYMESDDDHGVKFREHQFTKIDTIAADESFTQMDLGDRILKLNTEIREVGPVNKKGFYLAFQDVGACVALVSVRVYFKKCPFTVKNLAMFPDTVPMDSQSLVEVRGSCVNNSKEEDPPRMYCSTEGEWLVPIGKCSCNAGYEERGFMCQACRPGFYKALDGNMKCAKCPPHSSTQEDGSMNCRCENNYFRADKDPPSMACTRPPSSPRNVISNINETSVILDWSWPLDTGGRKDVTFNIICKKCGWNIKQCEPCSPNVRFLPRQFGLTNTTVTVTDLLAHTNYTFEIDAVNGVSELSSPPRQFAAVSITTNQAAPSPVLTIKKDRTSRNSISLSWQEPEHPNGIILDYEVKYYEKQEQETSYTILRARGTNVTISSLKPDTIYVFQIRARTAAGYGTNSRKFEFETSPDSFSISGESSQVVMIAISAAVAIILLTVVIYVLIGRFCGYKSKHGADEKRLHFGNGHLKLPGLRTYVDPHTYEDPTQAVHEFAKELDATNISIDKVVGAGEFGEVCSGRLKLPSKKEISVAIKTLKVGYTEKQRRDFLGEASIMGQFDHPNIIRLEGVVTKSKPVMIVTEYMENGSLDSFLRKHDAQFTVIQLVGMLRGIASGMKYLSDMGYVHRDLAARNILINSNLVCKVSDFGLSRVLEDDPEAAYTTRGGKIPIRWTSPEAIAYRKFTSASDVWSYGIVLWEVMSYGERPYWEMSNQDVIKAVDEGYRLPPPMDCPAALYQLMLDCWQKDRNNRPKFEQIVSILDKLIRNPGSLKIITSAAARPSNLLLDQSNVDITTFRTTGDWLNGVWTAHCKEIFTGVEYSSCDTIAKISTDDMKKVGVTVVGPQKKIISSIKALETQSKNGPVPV

[2] = target: Ephrin type-A receptor 7 (Homo sapiens) (UniProt Q15375); conditions: at 1 µM
Ephrin type-A receptor 7 (Homo sapiens), sequence (Q15375 28-998 limits assumed): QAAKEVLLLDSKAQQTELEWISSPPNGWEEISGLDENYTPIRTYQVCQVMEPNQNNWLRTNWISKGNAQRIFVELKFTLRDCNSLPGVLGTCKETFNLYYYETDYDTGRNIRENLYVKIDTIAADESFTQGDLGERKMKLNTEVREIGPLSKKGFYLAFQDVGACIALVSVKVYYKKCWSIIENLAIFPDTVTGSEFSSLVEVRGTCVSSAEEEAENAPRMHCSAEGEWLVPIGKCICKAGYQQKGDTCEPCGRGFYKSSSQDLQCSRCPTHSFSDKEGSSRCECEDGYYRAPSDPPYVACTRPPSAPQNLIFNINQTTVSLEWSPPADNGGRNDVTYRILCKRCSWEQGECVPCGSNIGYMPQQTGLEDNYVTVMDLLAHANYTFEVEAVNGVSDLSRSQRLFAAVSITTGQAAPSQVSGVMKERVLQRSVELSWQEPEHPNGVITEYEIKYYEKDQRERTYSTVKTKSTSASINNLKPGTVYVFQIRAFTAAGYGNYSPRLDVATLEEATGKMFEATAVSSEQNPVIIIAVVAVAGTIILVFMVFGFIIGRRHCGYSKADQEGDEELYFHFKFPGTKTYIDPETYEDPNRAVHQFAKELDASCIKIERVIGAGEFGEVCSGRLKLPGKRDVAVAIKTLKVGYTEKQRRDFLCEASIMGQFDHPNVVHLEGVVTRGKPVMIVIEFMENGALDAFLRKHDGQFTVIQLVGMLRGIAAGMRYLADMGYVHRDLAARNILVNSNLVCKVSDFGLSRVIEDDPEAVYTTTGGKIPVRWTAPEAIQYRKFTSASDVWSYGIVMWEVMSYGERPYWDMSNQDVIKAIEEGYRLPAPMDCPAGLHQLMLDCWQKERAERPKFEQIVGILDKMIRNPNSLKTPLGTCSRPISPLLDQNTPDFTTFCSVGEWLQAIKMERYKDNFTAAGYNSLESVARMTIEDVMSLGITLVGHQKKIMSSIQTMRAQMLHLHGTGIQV

[3] = target: Ephrin type-A receptor 7 (Homo sapiens) (UniProt Q15375); conditions: at 10 µM
[4] = target: T2, Ephrin type-B receptor 1 (Homo sapiens) (UniProt P54762); conditions: at 1 µM
T2 sequence (whole entry): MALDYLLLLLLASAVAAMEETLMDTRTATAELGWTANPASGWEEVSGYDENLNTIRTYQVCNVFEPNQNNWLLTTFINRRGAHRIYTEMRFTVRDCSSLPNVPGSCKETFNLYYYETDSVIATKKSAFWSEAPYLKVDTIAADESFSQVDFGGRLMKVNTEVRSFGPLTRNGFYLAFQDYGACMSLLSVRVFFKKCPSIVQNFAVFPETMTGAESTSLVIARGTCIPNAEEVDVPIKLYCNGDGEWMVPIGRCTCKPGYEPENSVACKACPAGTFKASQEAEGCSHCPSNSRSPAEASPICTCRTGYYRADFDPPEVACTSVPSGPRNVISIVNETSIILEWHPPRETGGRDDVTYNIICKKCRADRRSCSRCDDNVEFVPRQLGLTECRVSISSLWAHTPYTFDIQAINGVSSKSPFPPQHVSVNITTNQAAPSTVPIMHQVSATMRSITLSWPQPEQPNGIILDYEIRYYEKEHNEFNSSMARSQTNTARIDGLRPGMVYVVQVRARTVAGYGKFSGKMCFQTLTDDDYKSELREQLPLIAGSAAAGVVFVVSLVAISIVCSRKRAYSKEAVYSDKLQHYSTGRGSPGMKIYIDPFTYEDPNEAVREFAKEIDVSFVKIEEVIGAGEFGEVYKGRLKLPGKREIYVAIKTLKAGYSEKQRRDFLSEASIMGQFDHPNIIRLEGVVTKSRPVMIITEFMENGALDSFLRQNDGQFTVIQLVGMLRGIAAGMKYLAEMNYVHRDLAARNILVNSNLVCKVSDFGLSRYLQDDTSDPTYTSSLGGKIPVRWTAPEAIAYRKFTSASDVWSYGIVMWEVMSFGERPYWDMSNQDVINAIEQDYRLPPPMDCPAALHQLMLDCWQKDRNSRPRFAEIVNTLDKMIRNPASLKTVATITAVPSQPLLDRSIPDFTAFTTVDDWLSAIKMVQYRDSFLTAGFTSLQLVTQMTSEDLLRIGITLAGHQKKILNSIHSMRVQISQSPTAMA

[5] = target: T2, Ephrin type-B receptor 1 (Homo sapiens); conditions: at 10 µM
[6] = target: T3, Ephrin type-B receptor 3 (Homo sapiens) (UniProt P54753); conditions: at 1 µM
T3 sequence (whole entry): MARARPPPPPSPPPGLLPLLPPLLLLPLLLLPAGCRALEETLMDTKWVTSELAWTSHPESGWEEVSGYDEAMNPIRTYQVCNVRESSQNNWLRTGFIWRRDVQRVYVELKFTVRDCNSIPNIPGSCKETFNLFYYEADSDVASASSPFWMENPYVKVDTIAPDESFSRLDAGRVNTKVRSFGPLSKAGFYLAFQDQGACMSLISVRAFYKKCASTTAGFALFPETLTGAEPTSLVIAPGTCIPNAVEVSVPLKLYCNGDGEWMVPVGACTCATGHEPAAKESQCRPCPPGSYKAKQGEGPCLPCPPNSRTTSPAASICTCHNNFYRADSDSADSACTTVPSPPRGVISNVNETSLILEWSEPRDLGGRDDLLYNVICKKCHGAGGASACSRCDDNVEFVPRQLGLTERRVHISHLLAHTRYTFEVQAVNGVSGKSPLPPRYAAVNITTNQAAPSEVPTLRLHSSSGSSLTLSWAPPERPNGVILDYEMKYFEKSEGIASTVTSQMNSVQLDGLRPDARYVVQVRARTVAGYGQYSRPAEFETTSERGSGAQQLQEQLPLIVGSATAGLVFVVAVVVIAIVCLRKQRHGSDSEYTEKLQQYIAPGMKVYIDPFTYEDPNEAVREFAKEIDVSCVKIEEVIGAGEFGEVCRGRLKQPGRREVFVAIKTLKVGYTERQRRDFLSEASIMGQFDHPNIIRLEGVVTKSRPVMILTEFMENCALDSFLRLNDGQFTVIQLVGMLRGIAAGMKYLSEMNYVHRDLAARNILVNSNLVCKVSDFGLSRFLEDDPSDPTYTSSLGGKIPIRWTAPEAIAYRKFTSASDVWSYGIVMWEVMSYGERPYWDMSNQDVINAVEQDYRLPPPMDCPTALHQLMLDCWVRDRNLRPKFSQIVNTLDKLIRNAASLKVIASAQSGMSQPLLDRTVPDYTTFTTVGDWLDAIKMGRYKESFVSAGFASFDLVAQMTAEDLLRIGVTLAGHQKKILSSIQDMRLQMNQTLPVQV

[7] = target: T3, Ephrin type-B receptor 3 (Homo sapiens); conditions: at 10 µM
[8] = target: T4, Ephrin type-B receptor 4 (Homo sapiens) (UniProt P54760); conditions: at 1 µM
T4 sequence (whole entry): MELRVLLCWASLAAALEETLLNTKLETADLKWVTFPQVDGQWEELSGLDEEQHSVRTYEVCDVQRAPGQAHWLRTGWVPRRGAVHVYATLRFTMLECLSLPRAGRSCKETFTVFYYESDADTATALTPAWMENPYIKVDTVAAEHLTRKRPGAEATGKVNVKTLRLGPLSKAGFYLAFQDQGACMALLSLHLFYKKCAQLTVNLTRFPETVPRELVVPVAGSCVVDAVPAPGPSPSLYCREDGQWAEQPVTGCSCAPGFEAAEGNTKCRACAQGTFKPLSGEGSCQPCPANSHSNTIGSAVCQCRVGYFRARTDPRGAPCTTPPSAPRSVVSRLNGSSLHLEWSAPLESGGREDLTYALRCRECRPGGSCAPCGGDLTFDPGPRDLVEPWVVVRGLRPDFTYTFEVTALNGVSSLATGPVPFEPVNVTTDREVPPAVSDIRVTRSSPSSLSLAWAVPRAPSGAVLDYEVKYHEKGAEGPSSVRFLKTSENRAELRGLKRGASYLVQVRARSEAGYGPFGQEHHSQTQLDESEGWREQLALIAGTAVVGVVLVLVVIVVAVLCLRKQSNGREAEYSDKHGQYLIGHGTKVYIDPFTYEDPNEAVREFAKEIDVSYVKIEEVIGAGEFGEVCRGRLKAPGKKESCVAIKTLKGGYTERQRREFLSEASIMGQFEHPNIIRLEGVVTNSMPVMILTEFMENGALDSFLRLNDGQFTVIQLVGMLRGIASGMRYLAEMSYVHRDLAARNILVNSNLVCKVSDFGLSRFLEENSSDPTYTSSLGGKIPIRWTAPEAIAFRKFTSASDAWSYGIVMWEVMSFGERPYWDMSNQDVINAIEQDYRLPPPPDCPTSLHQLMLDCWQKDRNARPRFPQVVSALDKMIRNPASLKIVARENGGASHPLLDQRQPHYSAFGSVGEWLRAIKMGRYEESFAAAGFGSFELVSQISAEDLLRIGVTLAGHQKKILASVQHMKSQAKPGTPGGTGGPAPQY

[9] = target: T4, Ephrin type-B receptor 4 (Homo sapiens); conditions: at 10 µM
[10] = target: Receptor tyrosine-protein kinase erbB-4 (Homo sapiens) (UniProt Q15303); conditions: at 10 µM
Receptor tyrosine-protein kinase erbB-4 (Homo sapiens), sequence (Q15303 whole entry): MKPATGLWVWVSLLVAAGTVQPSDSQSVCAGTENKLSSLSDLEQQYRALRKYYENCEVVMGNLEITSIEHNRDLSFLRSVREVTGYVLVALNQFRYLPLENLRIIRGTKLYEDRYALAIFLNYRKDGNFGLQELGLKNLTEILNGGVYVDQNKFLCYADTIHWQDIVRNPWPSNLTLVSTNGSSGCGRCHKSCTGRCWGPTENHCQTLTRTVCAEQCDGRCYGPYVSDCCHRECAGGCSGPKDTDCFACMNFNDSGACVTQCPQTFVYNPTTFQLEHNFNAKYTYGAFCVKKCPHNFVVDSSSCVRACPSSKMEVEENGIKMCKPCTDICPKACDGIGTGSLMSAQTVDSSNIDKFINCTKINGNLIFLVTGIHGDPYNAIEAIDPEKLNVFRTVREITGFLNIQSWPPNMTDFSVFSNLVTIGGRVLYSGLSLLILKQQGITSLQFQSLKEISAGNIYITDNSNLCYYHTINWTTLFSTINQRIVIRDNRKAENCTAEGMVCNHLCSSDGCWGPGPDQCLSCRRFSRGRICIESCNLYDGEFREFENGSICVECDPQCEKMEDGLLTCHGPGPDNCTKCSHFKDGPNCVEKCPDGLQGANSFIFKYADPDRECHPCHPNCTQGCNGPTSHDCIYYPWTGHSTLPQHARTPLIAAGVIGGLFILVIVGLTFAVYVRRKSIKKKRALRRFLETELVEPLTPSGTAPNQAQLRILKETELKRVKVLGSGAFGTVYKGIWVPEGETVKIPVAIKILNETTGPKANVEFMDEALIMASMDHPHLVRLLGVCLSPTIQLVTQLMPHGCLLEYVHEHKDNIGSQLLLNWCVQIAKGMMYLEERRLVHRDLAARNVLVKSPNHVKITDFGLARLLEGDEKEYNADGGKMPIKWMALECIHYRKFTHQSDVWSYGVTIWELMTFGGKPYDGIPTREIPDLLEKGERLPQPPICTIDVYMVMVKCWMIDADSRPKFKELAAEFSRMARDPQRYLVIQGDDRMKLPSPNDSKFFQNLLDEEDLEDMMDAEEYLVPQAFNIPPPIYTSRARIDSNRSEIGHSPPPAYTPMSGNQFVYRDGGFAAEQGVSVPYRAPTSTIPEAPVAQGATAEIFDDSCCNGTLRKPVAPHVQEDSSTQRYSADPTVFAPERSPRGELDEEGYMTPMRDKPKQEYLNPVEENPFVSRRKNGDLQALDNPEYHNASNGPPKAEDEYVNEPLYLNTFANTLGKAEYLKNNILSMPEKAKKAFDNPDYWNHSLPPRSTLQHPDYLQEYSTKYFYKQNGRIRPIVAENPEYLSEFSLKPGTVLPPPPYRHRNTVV

[11] = target: Focal adhesion kinase 1 (Homo sapiens) (UniProt Q05397); conditions: at 1 µM
Focal adhesion kinase 1 (Homo sapiens), sequence (Q05397 2-1052 limits assumed): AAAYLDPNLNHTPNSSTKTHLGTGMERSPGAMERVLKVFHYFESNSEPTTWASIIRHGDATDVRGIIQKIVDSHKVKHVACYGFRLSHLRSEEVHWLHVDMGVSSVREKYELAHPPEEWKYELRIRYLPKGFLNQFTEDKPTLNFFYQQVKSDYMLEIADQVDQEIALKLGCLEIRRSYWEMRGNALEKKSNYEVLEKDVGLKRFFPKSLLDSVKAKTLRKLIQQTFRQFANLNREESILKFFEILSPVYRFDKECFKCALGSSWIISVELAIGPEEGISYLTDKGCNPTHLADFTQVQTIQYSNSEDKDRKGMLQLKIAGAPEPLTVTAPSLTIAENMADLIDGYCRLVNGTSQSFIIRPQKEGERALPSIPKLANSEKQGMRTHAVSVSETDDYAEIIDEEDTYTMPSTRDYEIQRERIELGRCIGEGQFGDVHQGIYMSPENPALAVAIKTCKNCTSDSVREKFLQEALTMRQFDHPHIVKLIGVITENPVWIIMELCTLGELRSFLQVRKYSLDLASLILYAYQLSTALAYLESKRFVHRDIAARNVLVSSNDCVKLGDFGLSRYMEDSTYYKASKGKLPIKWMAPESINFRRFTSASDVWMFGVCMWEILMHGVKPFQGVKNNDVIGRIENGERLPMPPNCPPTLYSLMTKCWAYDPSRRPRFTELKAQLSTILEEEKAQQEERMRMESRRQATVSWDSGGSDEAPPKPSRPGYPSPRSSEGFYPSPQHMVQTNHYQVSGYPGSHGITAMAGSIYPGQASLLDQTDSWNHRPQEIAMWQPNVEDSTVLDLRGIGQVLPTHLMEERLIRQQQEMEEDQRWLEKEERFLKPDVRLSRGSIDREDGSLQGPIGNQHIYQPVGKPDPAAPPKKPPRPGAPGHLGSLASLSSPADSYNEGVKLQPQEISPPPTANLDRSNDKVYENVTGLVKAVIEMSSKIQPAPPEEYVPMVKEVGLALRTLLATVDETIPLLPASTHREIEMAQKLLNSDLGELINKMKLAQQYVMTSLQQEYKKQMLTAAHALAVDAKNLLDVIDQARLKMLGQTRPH

[12] = target: Ephrin type-A receptor 5 (Homo sapiens) (UniProt P54756); conditions: at 1 µM
Ephrin type-A receptor 5 (Homo sapiens), sequence (P54756 whole entry): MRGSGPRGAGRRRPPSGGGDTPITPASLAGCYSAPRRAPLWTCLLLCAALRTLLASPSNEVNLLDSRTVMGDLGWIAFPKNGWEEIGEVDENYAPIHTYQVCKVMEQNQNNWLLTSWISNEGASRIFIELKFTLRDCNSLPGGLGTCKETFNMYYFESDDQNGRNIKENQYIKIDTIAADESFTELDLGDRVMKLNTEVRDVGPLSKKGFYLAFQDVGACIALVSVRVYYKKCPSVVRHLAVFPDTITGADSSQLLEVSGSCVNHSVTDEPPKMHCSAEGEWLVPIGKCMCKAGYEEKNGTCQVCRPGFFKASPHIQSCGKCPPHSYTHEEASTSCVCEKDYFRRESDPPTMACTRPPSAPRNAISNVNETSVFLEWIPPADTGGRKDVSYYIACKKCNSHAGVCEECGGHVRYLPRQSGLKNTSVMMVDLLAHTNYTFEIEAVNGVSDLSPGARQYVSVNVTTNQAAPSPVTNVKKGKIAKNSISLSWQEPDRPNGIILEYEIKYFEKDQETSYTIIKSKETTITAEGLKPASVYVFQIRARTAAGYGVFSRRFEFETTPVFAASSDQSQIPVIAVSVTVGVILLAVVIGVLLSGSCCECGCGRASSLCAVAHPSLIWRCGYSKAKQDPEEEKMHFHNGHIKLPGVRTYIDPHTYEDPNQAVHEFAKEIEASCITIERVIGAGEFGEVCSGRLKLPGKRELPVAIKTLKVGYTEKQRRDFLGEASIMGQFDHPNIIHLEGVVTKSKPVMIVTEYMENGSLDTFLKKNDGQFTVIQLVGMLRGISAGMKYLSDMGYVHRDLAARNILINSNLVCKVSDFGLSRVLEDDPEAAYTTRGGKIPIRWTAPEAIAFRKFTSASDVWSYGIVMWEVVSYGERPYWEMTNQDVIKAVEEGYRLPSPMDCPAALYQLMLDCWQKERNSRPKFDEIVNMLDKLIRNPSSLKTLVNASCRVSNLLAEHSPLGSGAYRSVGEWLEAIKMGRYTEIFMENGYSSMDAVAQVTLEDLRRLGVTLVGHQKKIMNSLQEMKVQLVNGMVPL

[13] = target: Ephrin type-A receptor 5 (Homo sapiens) (UniProt P54756); conditions: at 10 µM
[14] = target: T5, Ephrin type-B receptor 2 (Homo sapiens) (UniProt P29323); conditions: at 1 µM
T5 sequence (whole entry): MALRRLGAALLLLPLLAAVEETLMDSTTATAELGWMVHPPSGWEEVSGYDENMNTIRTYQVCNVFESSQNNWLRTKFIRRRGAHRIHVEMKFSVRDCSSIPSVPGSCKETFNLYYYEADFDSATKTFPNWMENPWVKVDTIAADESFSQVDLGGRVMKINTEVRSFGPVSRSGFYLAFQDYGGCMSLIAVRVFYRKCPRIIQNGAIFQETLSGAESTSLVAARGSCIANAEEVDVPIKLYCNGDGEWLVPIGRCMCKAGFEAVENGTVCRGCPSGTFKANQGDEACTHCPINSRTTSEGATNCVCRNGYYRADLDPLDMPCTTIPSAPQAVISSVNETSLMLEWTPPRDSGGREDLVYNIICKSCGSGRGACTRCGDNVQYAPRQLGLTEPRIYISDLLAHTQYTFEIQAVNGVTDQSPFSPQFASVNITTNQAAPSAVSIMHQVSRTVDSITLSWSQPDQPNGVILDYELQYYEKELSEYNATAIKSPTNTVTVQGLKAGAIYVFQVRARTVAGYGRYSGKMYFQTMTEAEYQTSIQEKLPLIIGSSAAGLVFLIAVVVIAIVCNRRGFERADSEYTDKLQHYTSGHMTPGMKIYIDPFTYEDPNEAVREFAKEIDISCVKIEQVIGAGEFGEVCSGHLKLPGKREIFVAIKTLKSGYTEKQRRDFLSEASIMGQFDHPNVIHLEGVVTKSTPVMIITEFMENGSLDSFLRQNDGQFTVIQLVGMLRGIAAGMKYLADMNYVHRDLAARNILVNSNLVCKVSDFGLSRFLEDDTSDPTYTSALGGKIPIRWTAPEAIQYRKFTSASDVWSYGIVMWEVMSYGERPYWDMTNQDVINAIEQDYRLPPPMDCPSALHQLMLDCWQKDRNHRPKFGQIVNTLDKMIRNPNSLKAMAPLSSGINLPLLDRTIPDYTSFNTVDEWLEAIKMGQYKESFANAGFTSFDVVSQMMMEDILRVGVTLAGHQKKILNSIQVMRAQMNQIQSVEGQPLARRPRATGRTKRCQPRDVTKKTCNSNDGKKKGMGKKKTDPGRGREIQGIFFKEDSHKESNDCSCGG

[15] = target: T5, Ephrin type-B receptor 2 (Homo sapiens); conditions: at 10 µM
[16] = target: Receptor tyrosine-protein kinase erbB-4 (Homo sapiens) (UniProt Q15303); conditions: at 1 µM

SMILES	residual activity [1] [%]	residual activity [2] [%]	residual activity [3] [%]	residual activity [4] [%]	residual activity [5] [%]	residual activity [6]	residual activity [7] [%]	residual activity [8] [%]	residual activity [9] [%]	residual activity [10] [%]	residual activity [11] [%]	residual activity [12] [%]	residual activity [13] [%]	residual activity [14] [%]	residual activity [15] [%]	residual activity [16] [%]
c1ccc(-c2cnc(Nc3ccc(OCCN4CCCC4)cc3)s2)cc1	69	104	76	104	65	112% (inactive)	120	109	64	61	132	–	–	–	–	–
O=C1NC(=O)C(c2cn(CCCn3ccnc3)c3ccccc23)=C1Nc1ccccc1	–	–	–	–	–	114% (inactive)	148	109	119	13	119	125	109	115	122	70
